An excerpt weighted towards active compounds, which were near 11% of everything screened.
NPR1 antag = blocks ANP-stimulated signaling of human Npr1 receptor | P16066 | HEK293 hNpr1 GloSensor cGMP, ANP-stimulated luminescence | Potency, µM (titrated, usually from 46.3 µM), inactives show at the top dose activity change, negative = inhibition, hits mostly inhibitors | 76,000 compounds, 1.6% hits | AID 1347048; calls by dose curve; note: % is set by controls: 0 for no effect and ±100 for the full control effect; nearly all actives have a fitted effect of over 60% in size
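HEK293 cells stably expressing human Npr1 and cGMP GloSensor pGS-40F, loaded 2 h with 2% GloSensor reagent, given compound 30 min at room temperature. Luminescence read before and 20 min after 0.1 nM hNppA.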
FLuc inh-1 = inhibitors of firefly (Photinus pyralis) luciferase | 76,000 compounds, 2.5% hits | purified P. pyralis luciferase, luminescence, biochemical | AID 1347043 | Potency, µM (titrated, usually from 115 µM), hits mostly inhibitors; note: % is set by controls: 0 for no effect and ±100 for the full control effect; nearly all actives have a fitted effect of over 65% in size
Target sequence (P08659 whole entry, looked up): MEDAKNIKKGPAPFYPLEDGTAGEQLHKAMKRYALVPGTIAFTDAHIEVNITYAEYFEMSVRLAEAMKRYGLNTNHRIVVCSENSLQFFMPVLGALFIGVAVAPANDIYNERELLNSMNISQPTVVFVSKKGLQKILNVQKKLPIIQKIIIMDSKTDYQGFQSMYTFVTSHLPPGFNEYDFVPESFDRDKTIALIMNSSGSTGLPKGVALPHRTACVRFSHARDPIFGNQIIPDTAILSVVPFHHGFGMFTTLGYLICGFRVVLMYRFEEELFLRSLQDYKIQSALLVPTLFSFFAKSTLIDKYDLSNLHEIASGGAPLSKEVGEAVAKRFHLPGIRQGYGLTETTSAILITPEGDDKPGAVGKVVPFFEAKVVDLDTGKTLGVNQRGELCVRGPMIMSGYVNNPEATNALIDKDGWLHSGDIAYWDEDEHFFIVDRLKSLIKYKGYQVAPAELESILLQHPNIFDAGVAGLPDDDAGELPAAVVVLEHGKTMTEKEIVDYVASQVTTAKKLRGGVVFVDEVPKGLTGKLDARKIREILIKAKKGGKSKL
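FLuc 10nM, D-luciferin 10uM, ATP 10uM, Mg acetate 10mM, Tris acetate pH 7.5, Tween/BSA; cpd qHTS; enzyme added last; CCD luminescence.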
NIH3T3 tox = NIH 3T3 cell cytotoxicity. Potency, µM (highest dose often 96.7 µM), for inactives: at the top dose activity change, negative = cytotoxicity, hits mostly inhibitors. 94,000 compounds, 4.3% hits. NIH 3T3 viability, CellTiter-Glo ATP luminescence, 48-72 h. AID 1345082; note: % is set by controls: 0 for no effect and ±100 for the full control effect; nearly all actives have a fitted effect of over 55% in size
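ATP-dependent luminescence (CellTiter-Glo) served as the viability signal for NIH 3T3 cells treated with compound for 48 or 72 hr at 37 °C.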
HEK293 tox = cytotoxic compounds in HEK 293 cells; 94,000 compounds, 6.6% hits; Potency, µM (top dose mostly 115 µM), without a hit: at the highest dose activity change, negative = cytotoxicity, actives largely listed as inhibitors; AID 1345083; HEK 293 viability, ATP luminescence (CellTiter-Glo), 48-72 h; note: % is set by controls: 0 for no effect and ±100 for the full control effect; nearly all actives have a fitted effect of over 60% in size
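HEK 293 cells at 250 cells/well were exposed to compounds by pintool transfer for 48 or 72 hr at 37 degree Celsius, 5% CO2. Viability was read as ATP-coupled luminescence with CellTiter-Glo after 10 min at room temperature.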
FLuc SDR -ATP = stabilizes firefly luciferase without ATP | Potency, µM (highest dose often 32.7 µM), for the others: top-dose activation (signal gain), usual class: activators | Purified FLuc-C-HiBiT, Nano-Glo HiBiT luminescence, no ATP | 1,300 compounds, 7.8% hits | shares compounds with FLuc inh-1 | AID 1963318; note: nearly all actives have a fitted effect of over 55% in size
FLuc SDR ATP = firefly luciferase binding stabilization, ATP added; Potency, µM (doses to about 32.7 µM), without a hit: at the top dose activation (gain of signal), usual class: activators; shares compounds with FLuc inh-1; purified FLuc-C-HiBiT + ATP, HiBiT complementation luminescence; 1,300 compounds, 8.7% hits;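 note: signal reports ligand binding via conformational change of the enzyme rather than luciferase catalysis; % of control where 0% means no effect; nearly all actives have a fitted effect of over 55% in size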
FLuc inh-2 = inhibitors of firefly luciferase enzymatic activity; shares compounds with FLuc inh-1; purified FLuc-C-HiBiT enzyme, luciferin luminescence; Potency, µM (doses to about 32.7 µM), for the others: at the highest dose activity change, negative = inhibition, usual class: inhibitors; 1,300 compounds, 42% hits; AID 1963320; note: % is set by controls: 0 for no effect and ±100 for the full control effect; nearly all actives have a fitted effect of over 70% in size
Starred values were filed as active, the others as inactive; i = inactive; ? = inconclusive; · = no result shown; [ ] = remark or other dose. Unless noted, calls come from the whole dose curve; as a rule, active = well fitted curve in the direction sought with a large enough effect; inconclusive = small, poorly fitted or top-dose-only effect, or another doubt; inactive = no such curve, though single readings can be large; an effect the other way counts as inactive or inconclusive. Potency is the fitted concentration of half-maximal effect.

SMILES | NPR1 antag | FLuc inh-1 | NIH3T3 tox | HEK293 tox | FLuc SDR -ATP | FLuc SDR ATP | FLuc inh-2
CC(C)(C)c1nnc2ccc(C(=O)NCC3CC3)cn12 | · | · | -13.4%[138 µM] | i | · | · | ·
Cc1ccccc1-c1nccc2c(=O)cc(C3=CCOCC3)oc12 | 0.7%[70.6 µM] | i | ? | ? | · | · | ·
O=C(NCC(=O)N1CCC(Cc2ccccc2)CC1)c1cccc(-c2ccsc2)c1 | · | · | -24.8% | ? | · | · | ·
Cc1ccc(-n2ncc3c(N(C)C)ncnc32)cc1Cl | · | · | · | · | ? | ? | 2.21µM*
Cc1ccc(-c2[nH]ncc2CN)cc1C | 1.3% | i | i | 3.2% | · | · | ·
CN1CCN(c2ccc(-c3cc4c(ccn4C)c(C(=O)NCCN4CCNC4=O)n3)cc2)CC1 | 5.8% | 4.47µM* | ? | ? | 24.7% | 16.0% | ?
Cc1cc(Cl)ccc1-n1nc(C)c([C@@H]2C=C[C@@H](NC(=O)CCCC(=O)O)C2)c1C | -2.3%[70.6 µM] | ? | -6.8%[174 µM] | 0.4%[172 µM] | · | · | ·
Cc1ccc(C2Cn3nnc(C(=O)N4CCC(C(=O)NCc5ccccn5)CC4)c3CO2)cc1 (stereo unspecified) | -3.7% | 11.2µM* | i | -4.5% | 11.1% | ? | ?
OCc1cn(CC2CCN(c3ncnc4nc[nH]c34)CC2)nn1 | 3.1% | i | i | -3.7% | 9.2% | 7.5% | -2.3%
Fc1ccc(Cc2cn3cc(-c4ccc(Cl)cc4)nc3s2)cc1 | · | · | · | · | 16.3% | 14.1% | ?
O=C1c2cnc(-c3ccncc3)nc2OCCN1c1ccccc1 | -5.3%[70.6 µM] | ? | -22.8%[138 µM] | ? | · | · | ·
CN1CCC2(C1)CN(Cc1ccccc1)c1ccc(C(=O)NC3CCC(O)CC3)cc12 (stereo unspecified) | -2.0%[70.6 µM] | i | -16.8%[138 µM] | ? | · | · | ·
O=C(Nc1ccc(F)c(F)c1)C1CCN(C(=O)c2ncn3c2COC(c2ccc(F)cc2)C3)CC1 (stereo unspecified) | -13.6% | 14.1µM* | -8.6% | ? | 12.4% | ? | ?
Cc1ncccc1C(=O)N1CCC(c2nn(C)c(=O)n2C2CCCC2)CC1 | · | · | -12.1% | 0.7% | · | · | ·
CCn1cnnc1CC1CCN(C(=O)c2cc(-c3ccc(C)c(C)c3)nc3ccccc23)CC1 | -15.6% | 7.94µM* | 39.8µM* | ? | ? | ? | 2.79µM*
COc1ccc(C(=O)N[C@@H]2CN(C(=O)Nc3ccc(OC(F)(F)F)cc3)CCC[C@H]2O)cc1 | ? | 8.91µM* | 44.7µM* | 39.8µM* | 16.3% | 12.3% | ?
O=C(NCc1cccs1)C1CCc2sc(C(=O)N3CCCCCC3)cc2C1 (stereo unspecified) | -20.8% | i | ? | ? | · | · | ·
COc1ccc(CN2C(=O)CO[C@H](c3ccc(NC(=O)Nc4ccccc4)cc3)[C@H]2CO)cc1 | -2.0% | ? | ? | ? | · | · | ·
CCc1ccc2nc(N3CCC(C(=O)O)CC3)sc2c1 | · | · | · | · | 2.48µM* | 0.07µM* | 0.0351µM*
COc1ccc(-c2nc3ccccc3s2)cc1NC(=O)c1cccc([N+](=O)[O-])c1C | · | · | · | · | 14.6% | 14.1% | 6.24µM*
O=C(Nc1ccccc1)C1CCN(C(=O)c2ncn3c2COC(c2ccccc2)C3)CC1 (stereo unspecified) | ? | 2µM* | i | -29.7% | 15.5% | 1.57µM* | 1.57µM*
COC(=O)N1CCC(c2nn(-c3ccccn3)c(=O)[nH]2)CC1 | · | · | -7.0%[138 µM] | i | · | · | ·
O=C(Nc1cccc(F)c1)C1CCN(C(=O)c2ncn3c2COC(c2ccccc2)C3)CC1 (stereo unspecified) | ? | 1µM* | -0.7% | 6.2% | 9.9% | 0.989µM* | 0.881µM*
COC(=O)N1CCC(C(=O)N2CCC(N3Cc4ccccc4C3=O)CC2)CC1 | · | · | i | i | · | · | ·
O=C(c1ccc(Cl)cc1)N1CCc2sc(C(=O)N3CCOCC3)cc2C1 | 0.2% | i | ? | ? | · | · | ·
SMILES | NPR1 antag | FLuc inh-1 | NIH3T3 tox | HEK293 tox | FLuc SDR -ATP | FLuc SDR ATP | FLuc inh-2
COc1cccc(CN2CC(Oc3ccccc3C(=O)N3CCOCC3)C2)c1 | · | · | -22.8% | -10.9% | · | · | ·
O=C(Nc1ccc(F)cc1)c1ccc2oc(-c3cccnc3)nc2c1 | · | · | -15.9% | -20.2% | · | · | ·
COc1ccc(-c2cc(N3CCCC(NC(=O)Cc4ccc(OC)c(OC)c4)C3)n[nH]2)cc1 (stereo unspecified) | ? | ? | ? | 35.5µM* | · | · | ·
O=C([C@@H]1C[C@@H](O)[C@H](O)[C@@H]2NC(=S)N(c3ccc4c(c3)OCO4)[C@@H]21)N1CCOCC1 | -11.6%[70.6 µM] | 5.01µM* | i | i | 12.2%[49.3 µM] | ? | ?
COc1ccc(NC(=O)c2c(-c3cnn(C)c3NCc3ccccc3)noc2C)cc1 | -5.8%[70.6 µM] | i | 11.2µM* | ? | · | · | ·
Cc1nnc2ccc(N3CCC(NC(=O)c4ccccc4)C3)nn12 (stereo unspecified) | · | · | -24.8%[138 µM] | -11.8%[172 µM] | · | · | ·
CCOC(=O)[C@@H]1CN(C(=O)C2CC2)[C@H]2c3cccc(F)c3O[C@@H]12 | · | · | -19.0% | ? | · | · | ·
COCCCn1c(=O)c(C(=O)NCCCc2ccccc2)nc2cccnc21 | · | · | -14.7% | 3.8% | · | · | ·
N#Cc1c(-n2ncnc2-c2cccc(Br)c2)sc2c1CCCCC2 | · | · | · | · | 31.4% | ? | 3.13µM*
CCC1c2nccn2CCCN1C(=O)c1cc(C)n(CCCOC)c1C (stereo unspecified) | -5.2% | i | -16.3% | -3.3% | · | · | ·
Cc1ccc(-n2ncc3c(NC4CCCCC4)ncnc32)cc1C | · | · | · | · | 27.1% | ? | 1.76µM*
CCOC(=O)[C@@H]1[C@@H](OC)C(=O)N(Cc2ccccc2)C12CCN(C(=O)C1CCC1)CC2 | · | · | ? | -1.5% | · | · | ·
CCOC(=O)[C@H]1C[C@]2(CCCCNC2=O)N(C(C)=O)[C@H]1c1ccccc1 | · | · | ? | -34.4% | · | · | ·
CCNC(=O)N[C@@H]1C=C[C@@H](c2c(C)nn(-c3ccc(C(C)C)cc3)c2C)C1 | 7.08µM* | 0.501µM* | 28.2µM* | 20µM* | ? | ? | 2.86µM*
COc1cccc([S+](=O)([O-])N2CCC(N3C(=O)c4c(c(C)nn4-c4ccccc4)C3C)CC2)c1 (stereo unspecified) | · | · | -13.3% | -24.7% | · | · | ·
O=C1NCCCCCCN(Cc2ccncc2)[C@@H]2CN(S(=O)(=O)c3ccccc3)CC[C@@H]12 | -1.8% | i | -30.1% | ? | · | · | ·
CCCNC(=O)Cn1c(C)ccc(NC(=O)Nc2ccc(OC)cc2)c1=O | -17.5% | 3.98µM* | ? | -26.7% | ? | ? | 6.24µM*
